# According to PubChem BioAssay (NCATS):
# Results filed as inconclusive are left out. Where a call stands in place of a potency, no number is given. The source made the active and inactive calls. Unless noted, calls follow the shape of the dose curve; as a rule, active = well fitted curve in the direction sought with a large enough effect; inconclusive = small, poorly fitted or top-dose-only effect, or another doubt; inactive = no such curve, though single readings can be large; an effect the other way counts as inactive or inconclusive.
# Legend:
# [1] = Counterscreen for APE1 Inhibitors: Fluorescent Dye Displacement Validation Assay (AID 1707)
# Procedure, shortened: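 Thiazole Orange displacement from dsDNA: 250 nM ThO with 50 nM TAMRA-labelled abasic-site (tetrahydrofuran) duplex in 50 mM Tris-HCl pH7.5, 50mM NaCl, 2 mM MgCl2, 0.01% Tween-20. Loss of endpoint fluorescence (ex 480 nm, em 540 nm) flags DNA binders.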
# [2] = qHTS for differential inhibitors of proliferation of Plasmodium falciparum line 7G8 (AID 1815);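 also: potency is read from the fitted curve at half-maximal effect; parasite growth measured after three days of incubation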
# [3] = qHTS for differential inhibitors of proliferation of Plasmodium falciparum line 3D7 (AID 1876);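 also: parasite growth measured after three days of culture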
# [4] = qHTS for differential inhibitors of proliferation of Plasmodium falciparum line Dd2 (AID 1882); conditions: Potency: Plasmodium falciparum Dd2 proliferation inhibition;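 also: series mostly up to about 29 µM; compound exposure of 72 h on infected erythrocytes; nearly all actives have a fitted effect of over 65% in size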
# Procedure, shortened: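 SYBR Green I DNA fluorescence read-out, ex 485/em 535 nm. Signals were normalized to 0.29 uM artemisinin and DMSO wells, then corrected using vehicle-only plates flanking each stack. Parasite growth ran 72 h in erythrocytes before lysis.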
# [5] = qHTS for differential inhibitors of proliferation of Plasmodium falciparum line W2 (AID 1883); conditions: Potency: Plasmodium falciparum W2 proliferation inhibition;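 also: potency is read from the fitted curve at half-maximal effect; parasites grown with compound for 72 h before lysis and staining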
# [6] = biological target: Ferritin light chain (Equus caballus) (UniProt P02791); assay: qHTS Validation Assay for Identification of Novel General Anesthetics (AID 2323); also: series mostly up to about 77 µM
# Ferritin light chain (Equus caballus), sequence (P02791 2-175 limits assumed): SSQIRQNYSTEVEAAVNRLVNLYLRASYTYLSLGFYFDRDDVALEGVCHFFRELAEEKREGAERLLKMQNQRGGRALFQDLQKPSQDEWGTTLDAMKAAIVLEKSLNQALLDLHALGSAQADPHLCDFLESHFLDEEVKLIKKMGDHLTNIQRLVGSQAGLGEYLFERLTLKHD
# Procedure, shortened: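 Horse-spleen apoferritin (10 uM) in PBS with 50% saturated 1-aminoanthracene; compounds pin-transferred, 10 min at room temperature. Fluorescence read at 380/535 nm, normalized to free 1-AMA and 1-AMA/apoferritin values; four-parameter Hill fit.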
# [7] = biological target: ATP-dependent DNA helicase Q1 (Homo sapiens) (UniProt P46063); assay: qHTS Validation Assay for Inhibitors of RecQ-Like Dna Helicase 1 (RECQ1) (AID 2353)
# ATP-dependent DNA helicase Q1 (Homo sapiens), sequence (P46063 whole entry, looked up): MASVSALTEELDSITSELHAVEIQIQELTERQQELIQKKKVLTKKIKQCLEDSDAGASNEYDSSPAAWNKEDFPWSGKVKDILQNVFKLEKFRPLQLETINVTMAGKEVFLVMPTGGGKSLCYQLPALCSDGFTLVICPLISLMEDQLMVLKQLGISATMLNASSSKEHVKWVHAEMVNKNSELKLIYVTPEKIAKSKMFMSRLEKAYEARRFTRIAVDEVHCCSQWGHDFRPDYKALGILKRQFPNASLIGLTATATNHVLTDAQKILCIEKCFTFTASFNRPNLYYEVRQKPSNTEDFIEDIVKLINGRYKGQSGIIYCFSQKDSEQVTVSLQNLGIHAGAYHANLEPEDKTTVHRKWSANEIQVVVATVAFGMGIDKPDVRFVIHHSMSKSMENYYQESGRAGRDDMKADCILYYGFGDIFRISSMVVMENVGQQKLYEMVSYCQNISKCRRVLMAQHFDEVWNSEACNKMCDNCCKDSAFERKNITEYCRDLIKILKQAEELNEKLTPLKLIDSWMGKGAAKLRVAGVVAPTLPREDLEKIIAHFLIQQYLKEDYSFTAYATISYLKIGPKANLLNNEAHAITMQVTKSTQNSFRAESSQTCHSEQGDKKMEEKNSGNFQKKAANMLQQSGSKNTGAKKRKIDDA
# Procedure, shortened: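 50 nM RECQ1T1 preincubated 15 min with compound in Tris pH 8.0 buffer with MgCl2, DTT, Tween-20 and 2.5 ug/ml poly(dI-dC); started with 200 nM TAMRA/BHQ-2 forked duplex and 2 mM ATP. Unwinding read as fluorescence (525/598 nm), two reads 2 h apart.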
# [8] = biological target: RecQ-like DNA helicase BLM (Homo sapiens) (UniProt P54132); assay: qHTS Validation Assay for Inhibitors of Bloom's syndrome helicase (BLM) (AID 2364)
# RecQ-like DNA helicase BLM (Homo sapiens), sequence (P54132 whole entry, looked up): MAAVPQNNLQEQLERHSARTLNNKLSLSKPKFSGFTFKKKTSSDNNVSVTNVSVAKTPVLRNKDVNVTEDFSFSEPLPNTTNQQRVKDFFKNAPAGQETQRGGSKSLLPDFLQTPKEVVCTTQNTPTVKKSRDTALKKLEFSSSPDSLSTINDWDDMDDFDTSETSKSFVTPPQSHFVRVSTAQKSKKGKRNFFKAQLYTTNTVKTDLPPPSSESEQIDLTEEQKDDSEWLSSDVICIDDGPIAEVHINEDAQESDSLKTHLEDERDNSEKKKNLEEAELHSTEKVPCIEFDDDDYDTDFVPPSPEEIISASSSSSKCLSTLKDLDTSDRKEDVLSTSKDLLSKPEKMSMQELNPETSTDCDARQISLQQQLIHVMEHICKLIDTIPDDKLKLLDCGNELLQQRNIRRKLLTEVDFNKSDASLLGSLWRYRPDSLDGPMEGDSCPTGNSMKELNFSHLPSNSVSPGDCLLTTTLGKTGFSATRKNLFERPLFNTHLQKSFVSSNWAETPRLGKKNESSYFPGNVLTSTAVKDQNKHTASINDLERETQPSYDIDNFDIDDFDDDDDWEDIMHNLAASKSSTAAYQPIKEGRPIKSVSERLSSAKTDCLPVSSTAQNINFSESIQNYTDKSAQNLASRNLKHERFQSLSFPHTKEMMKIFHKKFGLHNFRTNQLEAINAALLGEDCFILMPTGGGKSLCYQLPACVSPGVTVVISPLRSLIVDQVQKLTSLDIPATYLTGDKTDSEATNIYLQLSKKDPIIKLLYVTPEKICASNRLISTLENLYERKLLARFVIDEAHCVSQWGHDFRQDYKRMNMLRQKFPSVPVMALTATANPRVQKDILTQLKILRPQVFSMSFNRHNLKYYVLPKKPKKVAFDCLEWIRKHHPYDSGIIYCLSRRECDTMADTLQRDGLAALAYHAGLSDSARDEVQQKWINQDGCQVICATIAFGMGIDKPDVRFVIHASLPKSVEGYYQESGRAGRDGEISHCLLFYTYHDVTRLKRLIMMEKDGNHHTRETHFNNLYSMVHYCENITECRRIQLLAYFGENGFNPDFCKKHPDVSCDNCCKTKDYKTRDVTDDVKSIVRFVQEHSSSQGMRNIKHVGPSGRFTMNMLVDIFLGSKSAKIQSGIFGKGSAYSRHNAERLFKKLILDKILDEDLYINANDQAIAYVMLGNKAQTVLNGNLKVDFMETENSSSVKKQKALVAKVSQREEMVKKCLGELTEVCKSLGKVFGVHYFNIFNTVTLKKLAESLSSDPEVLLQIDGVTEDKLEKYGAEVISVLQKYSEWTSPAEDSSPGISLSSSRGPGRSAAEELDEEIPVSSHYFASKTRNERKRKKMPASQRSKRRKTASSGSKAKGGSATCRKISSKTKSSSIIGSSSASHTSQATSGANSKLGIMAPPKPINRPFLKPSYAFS
# Procedure, shortened: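 BLM 50 nM in 25 mM Tris-HCl pH 8.0, 5 mM NaCl, 2 mM MgCl2, 1 mM DTT, 0.01% Tween-20, 2.5 ug/ml poly(dI-dC); 15 min cpd preinc, RT. Start: 200 nM forked DNA + 2 mM ATP (final). TAMRA read, 2 reads 2 h apart.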
# [9] = Validation screen for inhibitors of Lassa infection (AID 463096; calls by dose curve)
# [10] = Validation screen for small molecules that induce DNA re-replication in MCF 10A normal breast cells (AID 463097); also: nearly all actives have a fitted effect of over 60% in size
# Procedure, shortened: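 MCF 10A cells exposed to compound 48 hr at 37 C, 5% CO2, then Hoechst-stained 40 min. Laser-scanning imaging of nuclear DNA content (405 nm ex, 500-530 nm em); re-replication scored as rise in nuclei with elevated fluorescence intensity.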
# [11] = biological target: Transient receptor potential cation channel subfamily V member 1 (Homo sapiens) (UniProt Q8NER1); assay: HTS Assay for Compounds that Act as Enhancers of the Vanilloid Receptor 1 (AID 488979)
# Procedure, shortened: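 TRPV1-expressing cells loaded with Fluo-8 calcium dye; compounds added and calcium influx read kinetically for 3 min (agonist phase), then capsaicin at EC20 added and read 2 min more for enhancement. Fluorescence ex 480/em 520 nm.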
# [12] = biological target: Thyrotropin receptor (Homo sapiens) (UniProt P16473); assay: qHTS Assay for Antagonists of the Thyroid Stimulating Hormone Receptor (AID 488980); also: series mostly up to about 58 µM
# Procedure, shortened: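 TSHR-transfected HEK293 cells (2000/well) in HEPES-buffered HBSS with 70 uM RO 20-1724 were stimulated with 4 nM TSH (EC80, final) in the presence of compound. cAMP was measured by HTRF competition after lysis and 30 min at RT.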
# [13] = biological target: Thyrotropin-releasing hormone receptor (Homo sapiens) (UniProt P34981); assay: qHTS for Small Molecule Agonists and Allosteric Enhancers of Human TRH Receptor: Validation Screen for Agonists (AID 493127;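 active = calcium activation more than 3 SD above the typical response in the agonist read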;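 also: intracellular calcium rise by fluo-8 fluorescence before TRH EC20 addition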); conditions: TRH receptor agonist cell assay; at 2 µM; active compounds read high
# Thyrotropin-releasing hormone receptor (Homo sapiens), sequence (P34981 whole entry, looked up): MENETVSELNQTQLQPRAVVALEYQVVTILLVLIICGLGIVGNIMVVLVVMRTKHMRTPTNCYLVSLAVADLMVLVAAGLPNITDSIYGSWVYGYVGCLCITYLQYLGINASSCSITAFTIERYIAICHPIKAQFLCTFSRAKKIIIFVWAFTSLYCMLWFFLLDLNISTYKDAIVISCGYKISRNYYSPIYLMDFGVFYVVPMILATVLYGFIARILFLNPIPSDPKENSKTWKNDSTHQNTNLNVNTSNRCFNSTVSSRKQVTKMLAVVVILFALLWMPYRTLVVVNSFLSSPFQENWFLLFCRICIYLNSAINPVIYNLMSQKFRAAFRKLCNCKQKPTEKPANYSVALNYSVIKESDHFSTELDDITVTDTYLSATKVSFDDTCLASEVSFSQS
# Procedure, shortened: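 TRHR-expressing cells were plated overnight in serum-containing medium, then loaded with fluo-8 calcium dye at room temperature for 30 min–1.5 h. After a 10 s baseline, compound was pin-transferred and calcium fluorescence (ex 480/em 530) read kinetically for agonist response.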
# [14] = biological target: Galactokinase (Homo sapiens) (UniProt P51570); assay: qHTS Validation Assay for Inhibitors of Human Galactokinase (GALK) (AID 493189)
# Galactokinase (Homo sapiens), sequence (P51570 whole entry, looked up): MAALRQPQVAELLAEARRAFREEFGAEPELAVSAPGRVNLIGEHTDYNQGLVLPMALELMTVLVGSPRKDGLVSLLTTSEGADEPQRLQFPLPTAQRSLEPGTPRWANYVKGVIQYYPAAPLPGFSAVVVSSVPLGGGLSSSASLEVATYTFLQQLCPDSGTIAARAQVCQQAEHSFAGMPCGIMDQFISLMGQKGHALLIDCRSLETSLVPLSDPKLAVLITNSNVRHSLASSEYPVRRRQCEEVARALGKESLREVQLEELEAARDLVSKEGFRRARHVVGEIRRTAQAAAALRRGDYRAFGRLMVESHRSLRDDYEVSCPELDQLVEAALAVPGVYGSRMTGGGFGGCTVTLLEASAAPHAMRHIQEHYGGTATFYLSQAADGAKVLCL
# Procedure, shortened: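 GALK (5 nM) with 35 uM ATP and 100 uM galactose in HEPES pH 8.0 with MgCl2, NaCl, DTT and BSA. Reaction ran 1 h at room temperature. Residual ATP read by Kinase-Glo Plus luminescence.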
# [15] = biological target: Voltage-gated inwardly rectifying potassium channel KCNH2 (Homo sapiens) (UniProt Q12809); assay: qHTS Assay for Small Molecule Inhibitors of the Human hERG Channel Activity (AID 588834);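 also: top concentration of the series differs between compounds; lower thallium flux fluorescence means stronger hERG block; nearly all actives have a fitted effect of over 50% in size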
# Voltage-gated inwardly rectifying potassium channel KCNH2 (Homo sapiens), sequence (Q12809 whole entry, looked up): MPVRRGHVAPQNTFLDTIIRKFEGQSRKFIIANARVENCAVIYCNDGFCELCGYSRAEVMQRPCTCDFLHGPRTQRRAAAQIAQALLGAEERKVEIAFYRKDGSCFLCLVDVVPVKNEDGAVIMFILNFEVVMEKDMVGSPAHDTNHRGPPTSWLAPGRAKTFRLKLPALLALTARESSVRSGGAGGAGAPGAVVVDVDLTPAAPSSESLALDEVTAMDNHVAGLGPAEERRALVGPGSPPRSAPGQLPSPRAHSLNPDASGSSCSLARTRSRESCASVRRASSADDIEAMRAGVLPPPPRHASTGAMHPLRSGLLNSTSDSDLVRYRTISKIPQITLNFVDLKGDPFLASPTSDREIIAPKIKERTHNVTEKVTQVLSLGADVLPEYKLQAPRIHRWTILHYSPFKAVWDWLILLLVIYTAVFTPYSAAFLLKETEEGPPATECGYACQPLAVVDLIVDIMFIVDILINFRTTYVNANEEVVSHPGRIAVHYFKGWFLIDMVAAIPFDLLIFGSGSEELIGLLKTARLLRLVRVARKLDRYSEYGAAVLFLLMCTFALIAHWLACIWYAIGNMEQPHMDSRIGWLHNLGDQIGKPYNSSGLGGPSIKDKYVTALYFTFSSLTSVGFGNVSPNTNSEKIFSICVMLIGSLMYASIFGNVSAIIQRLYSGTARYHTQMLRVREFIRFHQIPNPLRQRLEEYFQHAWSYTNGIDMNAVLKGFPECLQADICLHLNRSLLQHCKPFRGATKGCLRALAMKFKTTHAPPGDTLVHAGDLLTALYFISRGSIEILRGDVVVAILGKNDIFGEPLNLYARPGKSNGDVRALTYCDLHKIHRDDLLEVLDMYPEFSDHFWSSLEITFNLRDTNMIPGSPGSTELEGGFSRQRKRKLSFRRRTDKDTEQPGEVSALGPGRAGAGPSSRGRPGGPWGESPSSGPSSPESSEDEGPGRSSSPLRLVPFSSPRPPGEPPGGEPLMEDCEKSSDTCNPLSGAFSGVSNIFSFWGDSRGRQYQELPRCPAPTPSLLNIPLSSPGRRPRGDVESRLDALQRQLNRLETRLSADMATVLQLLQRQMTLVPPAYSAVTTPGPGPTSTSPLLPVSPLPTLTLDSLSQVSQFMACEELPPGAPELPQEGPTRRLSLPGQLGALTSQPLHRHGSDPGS
# Procedure, shortened: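 U2OS cells BacMam-transduced with hERG, 2000 cells/well, compound ~10 min at 37 °C before stimulation buffer. FluxOR thallium flux fluorescence read kinetically on FDSS; decrease indicates block; AC50 from Hill fits.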
# Furin (Homo sapiens) = Furin (Homo sapiens) (UniProt P09958); assay: Furin counterscreen qHTS for Zika virus inhibitors (AID 1347149); also: potency is read from the fitted curve at half-maximal effect; nearly all actives have a fitted effect of over 70% in size
# Furin (Homo sapiens), sequence (P09958 whole entry, looked up): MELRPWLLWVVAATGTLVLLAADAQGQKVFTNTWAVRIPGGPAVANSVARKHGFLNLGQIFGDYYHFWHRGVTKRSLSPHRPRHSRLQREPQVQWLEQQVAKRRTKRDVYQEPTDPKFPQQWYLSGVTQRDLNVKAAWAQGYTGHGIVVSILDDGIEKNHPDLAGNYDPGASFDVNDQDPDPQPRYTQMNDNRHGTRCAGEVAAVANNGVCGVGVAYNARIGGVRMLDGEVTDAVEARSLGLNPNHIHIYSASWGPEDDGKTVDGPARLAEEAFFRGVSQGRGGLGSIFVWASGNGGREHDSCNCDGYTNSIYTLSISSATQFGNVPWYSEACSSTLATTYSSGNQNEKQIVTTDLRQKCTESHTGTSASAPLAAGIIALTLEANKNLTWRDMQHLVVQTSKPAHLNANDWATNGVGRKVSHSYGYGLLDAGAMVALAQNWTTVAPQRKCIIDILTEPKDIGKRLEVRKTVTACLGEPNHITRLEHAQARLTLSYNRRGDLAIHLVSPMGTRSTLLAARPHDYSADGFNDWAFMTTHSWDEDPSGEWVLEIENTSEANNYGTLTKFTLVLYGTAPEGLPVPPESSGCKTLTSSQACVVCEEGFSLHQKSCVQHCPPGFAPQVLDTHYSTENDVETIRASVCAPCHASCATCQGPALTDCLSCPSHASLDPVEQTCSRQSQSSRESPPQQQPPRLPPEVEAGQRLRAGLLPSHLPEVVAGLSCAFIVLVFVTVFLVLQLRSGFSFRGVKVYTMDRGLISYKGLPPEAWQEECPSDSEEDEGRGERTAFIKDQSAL
# Procedure, shortened: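 Fluorogenic cleavage of BOC-RVRR-AMC (2 microM final, Km ~15 µM) was monitored (ex 340, em 450 nm) at 37C after 15 min RT preincubation of 5 nM furin with compounds in HEPES pH 7.0 buffer with CaCl2 and Triton X-100. Percent inhibition was fitted to a 4-parameter Hill curve.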
# [16] = tested on: Zika virus NS2B-NS3 protease (linked construct); assay: Confirmatory screen NINDS AMC qHTS for Zika virus inhibitors (AID 1347152); also: potency is read from the fitted curve at half-maximal effect; nearly all actives have a fitted effect of over 70% in size
# Procedure, shortened: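 Linked NS2B-NS3 protease, 1 nM, in 10 mM Tris-HCl pH 8.0, 0.01% Tween 20; compounds preincubated 15 min at room temperature. Nle-KRR-AMC 10 microM (Km 18.3 µM); 15-min fluorescence change (340/450 nm) fitted to 4-parameter Hill.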
# [17] = tested on: Zika virus NS2B-NS3 protease (unlinked complex); assay: Confirmatory screen GU AMC qHTS for Zika virus inhibitors (AID 1347153);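 also: enzyme at 25 nM with substrate at 10 µM below its Km of 18.3 µM; potency is read from the fitted curve at half-maximal effect; nearly all actives have a fitted effect of over 70% in size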
# Procedure, shortened: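 Noncovalent NS2B hydrophilic domain/NS3 protease complex (25 nM) in 10 mM Tris-HCl pH 8.0, 0.01% Tween 20 was preincubated 15 min at room temperature with compounds. Then 10 µM AMC substrate (Km 18.3 µM) was added; fluorescence was read over 15 min and fitted to a 4-parameter Hill equation.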
# [18] = tested on: Zika virus NS2B-NS3 protease; assay: Primary screen GU AMC qHTS for Zika virus inhibitors (AID 1347154); also: potency is read from the fitted curve at half-maximal effect; nearly all actives have a fitted effect of over 70% in size
# Procedure, shortened: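 Unlinked Zika NS2B hydrophilic domain/NS3 protease domain noncovalent complex (25 nM final) in 10 mM Tris-HCl pH 8.0, 0.01% Tween 20, with AMC peptide substrate. Fluorescence (ex 340, em 450 nm) change over 15 min, room temperature; percent inhibition fitted to 4-parameter Hill equation.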
# [19] = Vero cells viability qHTS for Zika virus inhibitors (AID 1347167)
# Procedure, shortened: (§1)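 Counter-screen for cytotoxicity of hits from NS2B-NS3 protease qHTS. Overnight-attached cells (2.5 x 10^5 cells/mL, DMEM/4% FBS) were dosed in titration, incubated 24 to 48 hours, then assayed by CellTiter Glo.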
# [20] = HepG2 cells viability qHTS for Zika virus inhibitors (AID 1347168)
# Procedure, shortened: as §1
# [21] = Tertiary RLuc qRT-PCR qHTS assay for Zika virus inhibitors (AID 1347169); also: top concentration of the series differs between compounds; nearly all actives have a fitted effect of over 55% in size
# Procedure, shortened: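 Vero cells (1,000/well) infected with recombinant ZIKV-RLuc (Cambodian) at MOI 1-2 after compound addition, 48-72 hrs at 37 degrees C. Live-cell Renilla luciferase substrate added; luminescence read after 1-1.5 hrs.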
# [22] = Primary qHTS for small molecule stabilizers of the endoplasmic reticulum resident proteome: Secreted ER Calcium Modulated Protein (SERCaMP) assay (AID 1508630)
# Procedure, shortened: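 GLuc-SERCaMP-expressing SH-SY5Y cells, pretreated 16 h with compound, are challenged with thapsigargin to empty ER calcium stores; after 4 h, coelenterazine is added directly to the medium and luminescence is imaged.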
structure (smiles),measurement,setting,value
COC(=O)c1cc2c(cn1)[nH]c1ccccc12,Potency,[1],inactive
same,Potency,[2],11.2 µM (active)
same,Potency,[3],inactive
same,Potency,[4],inactive
same,Potency,[5],12.6 µM (active)
same,outcome,[6],inactive
same,Potency,[7],inactive
same,Potency,[8],inactive
same,Potency,[9],inactive
same,Potency,[10],inactive
same,outcome,[11],inactive
same,outcome,[12],inactive
same,activation,[13],1.44% (inactive)
same,outcome,[14],inactive
same,Potency,[15],inactive
same,Potency,Furin (Homo sapiens),24.1 µM (active)
same,Potency,[16],24.1 µM (active)
same,Potency,[17],24.1 µM (active)
same,Potency,[18],23.8 µM (active)
same,Potency,[19],inactive
same,Potency,[20],inactive
same,Potency,[21],inactive
same,Potency,[22],inactive
